# Source: PubChem BioAssay (NCATS)
# Results filed as inconclusive are left out. A call without a number means that no potency is given here. The source made the active and inactive calls. Calls follow the shape of the dose curve; as a rule, active = well fitted cell-killing curve with a large enough effect; inconclusive = small, poorly fitted or top-dose-only effect, or effect the other way; inactive = flat fitted curve, though single readings scatter. Where a SMILES comes first, the peptide text is derived from it. [ ]: non-standard residue; d: D form. ξ: configuration not given here. ξPhe(βξ-Me) = CC(c1ccccc1)C(N)C(=O)O; GABA = NCCCC(=O)O
# Tested on: OV90
# Assay: Primary qHTS to identify gynecologic anti-cancer compounds using libraries of approved drugs and bioactive compounds (AID 1345084); also: nearly all actives have a fitted effect of over 55% in size
# Conditions: Gynecologic cancer cell panel viability, ATPlite luminescence, 48 h; series mostly up to 57.5 µM
# How it was run: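 In this quantitative HTS, cell killing is estimated from loss of ATP-dependent luciferase light. Cells see five compound concentrations over a 48 h exposure.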
SMILES,Potency,"activity change, negative = cytotoxicity"
COc1cc(C)c(C(=O)O[C@H]2[C@@H](O)[C@H](n3ccc(=O)[nH]c3=O)O[C@@H]2CO)c(OC)c1,inactive,
CC(C)CC1NC(=O)C(C(C)c2ccccc2)NC(=O)C(C(C)C)NC(=O)C(C)NC(=O)CCCNC(=O)C(Cc2c[nH]c3ccccc23)NC(=O)C(C)NC1=O (stereo not drawn) (cyclo([GABA]AV[ξPhe(βξ-Me)]LAW); configuration not given here),inactive,
COc1cc(N2CCC(O)CC2)ccc1Nc1cc(Nc2ccccc2S(=O)(=O)C(C)C)c2cc[nH]c2n1,inactive,
O=C(O)C[C@@H](NC(=O)c1cc(-c2ccc(-c3ccncc3)cc2)cs1)c1ccccc1,inactive,
OC[C@H]1O[C@@H](n2cnc3c2NC=NC[C@H]3O)C[C@@H]1O,inactive,
CC1(C)C[C@H]2C3=CCC4[C@@]5(C)CC[C@H](O[C@H]6O[C@H](C(=O)O)[C@@H](O)[C@H](O)[C@H]6O[C@H]6O[C@H](CO)[C@@H](O)[C@H](O)[C@H]6O[C@@H]6O[C@H](CO)[C@@H](O)[C@H](O)[C@H]6O)[C@](C)(CO)C5CC[C@@]4(C)[C@]3(C)CC[C@@]2(C)[C@H](O[C@@H]2OC[C@H](O)[C@H](OC3O[C@H](CO)[C@@H](O)[C@H](O)[C@H]3O)[C@H]2O)[C@@H]1O (some centres undefined),,-1.3% [at 6.55 µM] (inactive)
C[C@@H]1O[C@@H](O[C@H]2[C@H](OC(=O)[C@]34CCC(C)(C)C[C@H]3C3=CCC5[C@@]6(C)C[C@H](O)[C@H](O[C@@H]7O[C@H](CO)[C@@H](O[C@@H]8O[C@H](CO)[C@@H](O)[C@H](O)[C@H]8O)[C@H](O)[C@H]7O)[C@@](C)(CO)C6[C@H](O)C[C@@]5(C)[C@]3(C)C[C@H]4O)OC[C@H](O)[C@@H]2O)[C@H](O)[C@H](O)[C@H]1O[C@@H]1OC[C@@H](O)[C@H](O[C@@H]2OC[C@](O)(CO)[C@H]2O)[C@H]1O (some centres undefined),,4.05% [at 6.55 µM] (inactive)
Nc1ccn([C@@H]2C(F)=C(CO)[C@@H](O)[C@H]2O)c(=O)n1,inactive,
C[C@@H]1O[C@@H](OC[C@H]2O[C@@H](OCC3CCC4CC3C4(C)C)[C@H](O)[C@@H](O)[C@@H]2O)[C@H](O)[C@H](O)[C@H]1O (some centres undefined),inactive,
CC(C)=CCC/C(C)=C/CC/C(C)=C/CC[C@]1(C)CCc2cc(O)cc(C)c2O1,inactive,
CC(=O)N1c2ccccc2C2(O)CC3C(=O)NC(CC(C)C)C(=O)N3C12 (centres undefined),inactive,
CCCCS(=O)(=O)Nc1ncnc(OCCOc2ncc(Br)cn2)c1-c1ccc(Br)cc1,inactive,
C[C@@H]1O[C@@H](OC[C@H]2O[C@@H](OCCc3ccccc3)[C@H](O)[C@@H](O)[C@@H]2O)[C@H](O)[C@H](O)[C@H]1O,inactive,
CCN[C@@H]1C[C@H](N)[C@@H](O[C@H]2OC(CN)=CC[C@H]2N)[C@H](O)[C@H]1O[C@H]1OC[C@](C)(O)[C@H](NC)[C@H]1O,inactive,
CC(CO[C@@H]1O[C@H](COC(=O)/C=C/c2ccc(O)c(O)c2)[C@@H](O)[C@H](O)[C@H]1O)C1(O)COC(=O)C1 (some centres undefined),inactive,
Oc1ccc([C@H]2COc3cc(O)ccc3C2)cc1,inactive,
Cc1nnc(C(C)C)n1C1CC2CCC(C1)N2CCC(NC(=O)C1CCC(F)(F)CC1)c1ccccc1 (centres undefined),inactive,
CC1(C)CCC[C@@]2(C)[C@H]1[C@H](O)C=C1COC(=O)[C@@]12O,inactive,
O=C1[C@H](O[C@@H]2O[C@H](CO)[C@@H](O)[C@H](O)[C@H]2O)Oc2ccccc2N1O,inactive,
COC(=O)[C@H](OC(C)=O)[C@H]1C(C)(C)C(=O)[C@H]2CC3=C4CC(=O)O[C@@H](c5ccoc5)[C@]4(C)CCC3[C@@]1(C)C2=O (some centres undefined),inactive,
CCCCN(CCCC)C(=O)CN1C[C@H](c2ccc3c(c2)OCO3)[C@@H](C(=O)O)[C@@H]1c1ccc(OC)cc1,inactive,
C=C[C@](C)(CC/C=C(\C)C(=O)O)O[C@@H]1OC[C@H](O)[C@H](O)[C@H]1O,inactive,
COC(=O)C1=CO[C@@H](O[C@@H]2O[C@H](CO)[C@@H](O)[C@H](O)[C@H]2O)[C@@H]2[C@@H](C(=O)OC)[C@@H](O)C(O)[C@H]12 (some centres undefined),inactive,
O=C(O)Cc1nn(Cc2nc3cc(C(F)(F)F)ccc3s2)c(=O)c2nccnc12,inactive,
